HT1080 IDH1KD tx: qHTS for induction of synthetic lethality in tumor cells producing 2HG: qHTS for the HT-1080-IDH1KD cell line; HT-1080 IDH1 knockdown viability, ATP luminescence, 48 h; Potency, µM (titrated, usually from 46.1 µM), usual class: cytotoxic; 360,000 compounds, 2% hits; AID 686971, 2013
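Using the IDH1-knockdown HT-1080 line run in the same batch and compound series as the NT line, viability after 48 h at 37 °C was determined by CellTiter-Glo luminescence and expressed as % activity.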
HT1080NT lethal: qHTS for induction of synthetic lethality in tumor cells producing 2HG: qHTS for the HT-1080-NT fibrosarcoma cell line. 360,000 compounds, 1.6% hits. AID 686970, 2013. HT-1080-NT fibrosarcoma viability, CellTiter-Glo ATP luminescence, 48 h. Potency, µM (highest dose often 46.1 µM), actives largely listed as cytotoxic;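 also: NT is the 2HG producing partner of a matched IDH1 knockdown line; nearly all actives have a fitted effect of over 55% in size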
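Compounds were tested in concentration-response format on HT-1080-NT cells for 48 hours at 37 degrees C. Cell viability came from CellTiter-Glo luminescence; curves were classified by r2, response magnitude and activity.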
DT40 TDP1 no CPT: qHTS for Inhibitors of human tyrosyl-DNA phosphodiesterase 1 (TDP1): qHTS in cells in absence of CPT | AID 686978, 2013 | 420,000 compounds, 15% hits | DT40 Tdp1-/- hTDP1 cells, no CPT, ATP luminescence, 48 h | Potency, µM (highest dose often 46.2 µM), usual class: inhibitors; also: nearly all actives have a fitted effect of over 55% in size
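Compound effects on proliferation are scored in DT40 Tdp1-/-;hTDP1 cells in the absence of CPT. ATP levels (CellTiter-Glo luminescence) are recorded after a ≥48 hr, 37 °C incubation.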
TDP1 cell CPT: qHTS for Inhibitors of human tyrosyl-DNA phosphodiesterase 1 (TDP1): qHTS in cells in presence of CPT | chicken DT40 Tdp1-/-;hTDP1 cells + 20 nM CPT, ATP luminescence, 48 h | Potency, µM (top dose mostly 46.2 µM), usual class: inhibitors | 420,000 compounds, 12% hits; also: nearly all actives have a fitted effect of over 55% in size
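Cell growth measured by CellTiter-Glo luminescence after a minimum 48 h, 37 C compound exposure with 20 nM CPT in Tdp1-knockout DT40 cells stably expressing hTDP1, seeded 400/well; qHTS titration format.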
IL1B secr inh: qHTS for Inhibitors of Inflammasome Signaling: IL-1-beta AlphaLISA Primary Screen | THP-1 LPS/ATP IL-1B secretion, AlphaLISA, 16 h; stronger effect = lower value | activity change, % at 57.5 µM | 360,000 compounds, 4.7% hits | AID 743279, 2014; in the data active = activity change below about -50%; inconclusive = mostly about -30% to -49%
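Secreted IL-1B measured by AlphaLISA bead assay after 16 h compound exposure of THP-1 cells; compounds (final up to 57.5 uM) added 1 h before LPS (250 ng/mL) and ATP (1.25 mM) stimulation; lower signal means less secretion.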
12-LOX inh: Primary qHTS assay for inhibitors of human arachidonate 12S-lipoxygenase (ALOX12): Round 2; Polyunsaturated fatty acid lipoxygenase ALOX12 (Homo sapiens), P18054; purified 12hLO, xylenol orange hydroperoxide absorbance; Potency, µM (top dose mostly 108 µM), usual class: inhibitors; 580,000 compounds, 1.1% hits; AID 1671190, 2021
Target sequence (P18054 whole entry, looked up): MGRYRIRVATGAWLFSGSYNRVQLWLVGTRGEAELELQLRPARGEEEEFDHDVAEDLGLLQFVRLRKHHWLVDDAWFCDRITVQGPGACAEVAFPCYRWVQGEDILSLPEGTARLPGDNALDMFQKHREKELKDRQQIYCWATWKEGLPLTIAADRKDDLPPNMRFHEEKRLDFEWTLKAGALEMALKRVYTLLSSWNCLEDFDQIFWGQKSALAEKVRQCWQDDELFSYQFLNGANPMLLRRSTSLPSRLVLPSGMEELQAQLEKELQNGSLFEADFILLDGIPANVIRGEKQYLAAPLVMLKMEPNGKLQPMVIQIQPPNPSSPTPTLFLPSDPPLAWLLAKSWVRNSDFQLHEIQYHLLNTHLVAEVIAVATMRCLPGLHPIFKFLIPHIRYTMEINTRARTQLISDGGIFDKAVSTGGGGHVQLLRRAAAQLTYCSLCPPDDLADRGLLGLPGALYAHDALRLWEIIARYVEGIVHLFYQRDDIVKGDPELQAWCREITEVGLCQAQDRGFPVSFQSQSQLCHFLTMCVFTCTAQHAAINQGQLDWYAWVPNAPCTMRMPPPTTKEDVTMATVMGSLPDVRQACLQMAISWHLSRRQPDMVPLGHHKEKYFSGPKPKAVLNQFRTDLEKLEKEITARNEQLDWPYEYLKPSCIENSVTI
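Purified human 12hLO (150 nM final) in 25 mM Hepes, 0.01% Triton X-100, pH 7.0 was preincubated 15 min at room temperature with compound. Then 40 uM arachidonic acid was added, 30 min. Hydroperoxide was read by Fe-XO absorbance ratio 573/405 nm.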
Each line names hits and unclear results; the compound was inactive in the other large screens. The full list was thinned out, with hits kept by preference. Unless noted, calls follow the shape of the dose curve; as a rule, active = well fitted curve in the direction sought with a large enough effect; inconclusive = small, poorly fitted or top-dose-only effect, or another doubt; inactive = no such curve, though single readings can be large; an effect the other way counts as inactive or inconclusive.

COc1ccc(N2CCN(C(=O)c3cccc(Br)c3)CC2)c([N+](=O)[O-])c1	DT40 TDP1 no CPT 16.4µM, TDP1 cell CPT 23.1µM, IL1B secr inh inconclusive
CC(NC(=O)OCc1ccccc1)c1nc2cccnc2n1C1CC1 (stereo not given)	none (no result: HT1080 IDH1KD tx, HT1080NT lethal, DT40 TDP1 no CPT, TDP1 cell CPT, IL1B secr inh)
COc1cc(C(=O)NC(=S)Nc2ccc3ccccc3c2)cc(OC)c1OC	HT1080 IDH1KD tx inconclusive, HT1080NT lethal inconclusive, DT40 TDP1 no CPT 23µM, TDP1 cell CPT 23µM, 12-LOX inh 18µM
CCOc1ccc(NC(=O)CSc2nc3c(oc4ccccc43)c(=O)n2-c2ccccc2C)cc1	DT40 TDP1 no CPT 23µM, TDP1 cell CPT inconclusive (no result: HT1080 IDH1KD tx, HT1080NT lethal, IL1B secr inh)
CCN(CC)CCCNC(=O)/C=C/C(=O)O	DT40 TDP1 no CPT 20.6µM, TDP1 cell CPT 18.4µM
O=C(Cn1cc(S(=O)(=O)Cc2ccccc2)c2ccccc21)Nc1ccccc1	none (no result: 12-LOX inh)
Cn1c(=O)n(C/C=C/c2ccccc2)c(=O)c2c1nc1n2CCN1c1ccc(F)cc1	none (no result: HT1080 IDH1KD tx, HT1080NT lethal, IL1B secr inh)
Cn1c(NCC2CCCCC2)nc2cc(-c3ccsc3)sc2c1=O	DT40 TDP1 no CPT inconclusive, TDP1 cell CPT 26µM
c1ccc2c(c1)CCN(c1nc3cc4c(cc3s1)OCCO4)C2	HT1080 IDH1KD tx inconclusive, HT1080NT lethal inconclusive, DT40 TDP1 no CPT inconclusive, TDP1 cell CPT 10µM, IL1B secr inh -58, 12-LOX inh inconclusive
O=C(NCc1ccc(F)cc1)N(Cc1ccc(Cl)c(Cl)c1)Cc1ccccn1	none (no result: HT1080 IDH1KD tx, HT1080NT lethal, DT40 TDP1 no CPT, TDP1 cell CPT, IL1B secr inh)
Clc1ccc2nc(-c3cccc(Br)c3)cn2c1	12-LOX inh 13µM (no result: HT1080 IDH1KD tx, HT1080NT lethal, DT40 TDP1 no CPT, TDP1 cell CPT, IL1B secr inh)
C=C(C)CNC(=S)NNC(=O)CCn1c2ccc(Cl)cc2c2cc(Cl)ccc21	HT1080 IDH1KD tx inconclusive, HT1080NT lethal inconclusive, DT40 TDP1 no CPT inconclusive, TDP1 cell CPT inconclusive, IL1B secr inh -100, 12-LOX inh 32µM
Cc1cccc(NC(=O)CCc2c(C)nc3c(c(C)nn3C(C)(C)C)c2C)c1C	DT40 TDP1 no CPT inconclusive, TDP1 cell CPT inconclusive (no result: HT1080 IDH1KD tx, HT1080NT lethal, IL1B secr inh)
COc1cccc(-c2cc3nc(NCc4cccnc4)n(C)c(=O)c3s2)c1	DT40 TDP1 no CPT inconclusive, TDP1 cell CPT inconclusive
OCCN1CCN(c2ncnc3ccc(Br)cc23)CC1	DT40 TDP1 no CPT 4.1µM
Cn1cc(C(=O)N2CCC(N(C3CCOCC3)S(C)(=O)=O)CC2)cn1	none (no result: HT1080 IDH1KD tx, HT1080NT lethal, DT40 TDP1 no CPT, TDP1 cell CPT, IL1B secr inh)
CCOc1ccc(NC(=O)c2ccc3c(SCC(=O)O)c4c(nc3c2)CCCC4)cc1	none
COc1ccc(CN2CC(N(C)c3ccccc3C)C2)cc1	none (no result: HT1080 IDH1KD tx, HT1080NT lethal, DT40 TDP1 no CPT, TDP1 cell CPT, IL1B secr inh)
CN(C)S(=O)(=O)N1CC=C(c2c[nH]c3ccccc23)CC1	12-LOX inh 18µM (no result: HT1080 IDH1KD tx, HT1080NT lethal, DT40 TDP1 no CPT, TDP1 cell CPT, IL1B secr inh)
CCS(=O)(=O)n1nc(-c2ccco2)nc1NCc1ccc(C(C)C)cc1	DT40 TDP1 no CPT 16µM, TDP1 cell CPT inconclusive (no result: HT1080 IDH1KD tx, HT1080NT lethal, IL1B secr inh)
CC1CCCC(NC(=O)c2cnc(Cl)c(Cl)c2)C1 (stereo not given)	none (no result: HT1080 IDH1KD tx, HT1080NT lethal, DT40 TDP1 no CPT, TDP1 cell CPT, IL1B secr inh)
CC(C(=O)N1CCc2ccccc21)N1CCN(S(=O)(=O)c2cccc(C(F)(F)F)c2)CC1 (stereo not given)	DT40 TDP1 no CPT 13µM, TDP1 cell CPT inconclusive
C=C(C)CNC(=S)NNC(=O)CCn1c2cc(Cl)ccc2c2ccc(Cl)cc21	DT40 TDP1 no CPT inconclusive, 12-LOX inh inconclusive
O=C(Nc1ccccc1Cl)c1ccc(Cl)cc1Cl	none
Cc1ccc2c(c1)C1(C)C(C(C)(C)N2C=O)C1(Cl)Cl (stereo not given)	DT40 TDP1 no CPT 10.3µM
CCN1C(=O)N(Cc2cccc(OC)c2)C(=O)C12CCN(Cc1nc3ccccc3n1C)CC2	none (no result: HT1080 IDH1KD tx, HT1080NT lethal, DT40 TDP1 no CPT, TDP1 cell CPT, IL1B secr inh)
